High-throughput results as filed in PubChem.
Lassa entry inh: inhibitors of Lassa virus binding or cell entry | hit rate 1.2% among 300,000 | Potency, µM (titrated, usually from 37.9 µM), inactives show at the highest dose activity change, negative = inhibition, actives largely listed as inhibitors | Lassa virus pseudotype entry inhibition, cell reporter; calls by dose curve; tested in HEK293 cells; further: potency means the concentration at half of the fitted maximal effect; on the % scale 0 is the no-effect control and ±100 the full control effect; nearly all actives have a fitted effect of over 50% in size
CHX counter: counter-screen for Shiga toxin inhibitors: cycloheximide protein synthesis inhibition; cell reporter, cycloheximide protein synthesis inhibition counterscreen; hit rate 12% among 300,000; max response, %; in the data active means max response mostly above about 13%, no sharp cut-off; inactive means mostly below about 14%; further: read at 38.3 µM for the half of the compounds with a filed dose; 0% is about no effect
Shiga toxin inh: Shiga toxin inhibition; Vero cells, Shiga toxin protein synthesis inhibition reporter; inhibition, % at 38.7 µM; hit rate 9.2% among 290,000; in the data active means inhibition mostly above about 28%, no sharp cut-off; inactive means mostly below about 43%; further: 0% is about no effect
Pf growth 96h: P. falciparum growth inhibition at 96 hours; P. falciparum luciferase reporter growth, 96 h; Potency, µM (highest dose often 28.7 µM), for the others: top-dose activity change, negative = inhibition, usual class: inhibitors; AID 504834; hit rate 6.9% among 320,000; further: potency means the concentration at half of the fitted maximal effect; on the % scale 0 is the no-effect control and ±100 the full control effect
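Luminescence readout: decreased luciferase signal marks inhibited growth of reporter-expressing P. falciparum in infected red cells (2% hematocrit, 0.05% parasitemia final), exposed to compound two generations (96 h, 37 C, 5% CO2).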
Pf growth 48h: inhibits P. falciparum growth in the first generation, 48 h; hit rate 5.9% among 310,000; P. falciparum luciferase growth in erythrocytes, 48 h; Potency, µM (titrated, usually from 28.7 µM), inactives show at the top dose activity change, negative = inhibition, hits mostly inhibitors; further: potency means the concentration at half of the fitted maximal effect; on the % scale 0 is the no-effect control and ±100 the full control effect
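Parasite viability was followed by luminescence of a genomically integrated firefly luciferase. Cultures held 0.1% parasitemia at 2% hematocrit (final), incubated under 5% CO2 at 37 C.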
Marburg entry inh: inhibitors of Marburg virus binding or cell entry; Potency, µM (doses to about 37.8 µM), for inactives: at the top dose activity change, negative = inhibition, actives largely listed as inhibitors; Marburg virus pseudotyped entry inhibition, cell reporter; AID 540276; hit rate 1.8% among 300,000; calls by dose curve; tested in HEK293 cells; further: potency means the concentration at half of the fitted maximal effect; on the % scale 0 is the no-effect control and ±100 the full control effect
Numbers without * were called inactive; i = inactive; ? = inconclusive; · = no result shown; [ ] = remark or other dose. An excerpt weighted towards active compounds, which were near 19% of everything screened. Unless noted, the call rests on the fitted dose curve; in most records, active means well fitted inhibition curve with a large enough effect; inconclusive means small, poorly fitted or top-dose-only effect, or another doubt; inactive means no such curve, though single readings can be large or run the other way.

SMILES	Lassa entry inh	CHX counter	Shiga toxin inh	Pf growth 96h	Pf growth 48h	Marburg entry inh
CC1CN(c2ccc([N+](=O)[O-])c(NCCOc3ccccc3)c2)CC(C)N1 (centres undefined)	8%[46.1 µM]	-2	7	105%	?	?
CC(C)n1c(NCCO)nc2ccccc21	-21%	-5	-11	?	38%	1%[46.1 µM]
C=CCNC(=O)Nc1ccc(OCC)cc1	42%	12*	10	·	25%	2%
CSc1cccc(NC(=O)C(c2ccccc2)N2Cc3ccccc3C2=O)c1 (centres undefined)	-11%[46.1 µM]	·	·	·	·	·
CC(=O)Nc1ccc(NC(=O)COC(=O)C2(c3ccc(Cl)cc3)CCCC2)cc1	?	-3	-2	-13%	-17%	13µM*
Cc1ccc(CNS(=O)(=O)c2ccc3[nH]c4c(c3c2)CCCCC4)cc1	-4%[46.1 µM]	·	·	·	·	·
Cc1ccc(-n2c(C)cc(/C=N/NC(=O)c3ccncc3)c2C)cc1C	?	5	41	-2%	10µM*	-28%[46.1 µM]
C=C(C)CSc1nnc(-c2ccccc2)n1N	39%	24*	75*	-22%	30%	?
CC(C)CNC(=O)c1c(N)n(/N=C/c2cccnc2)c2nc3ccccc3nc12	·	-4	-29	3.3µM*	6%	·
COC(=O)/C(C#N)=C1/C=Cc2ccccc2N1	-1%[46.1 µM]	34*	68*	79%	71%	?
COc1cc(/C=C2/SC(=S)N(c3c(C)n(C)n(-c4ccccc4)c3=O)C2=O)ccc1O	-10%[46.1 µM]	-2	-16	28%	-14%	?
Clc1ccccc1C=NNc1ccccn1	?	·	·	·	·	6%
O=C(Cn1nnc2ccccc21)Nc1ccc([N+](=O)[O-])cc1	-14%	-3	-12	27%	14%	11%[46.1 µM]
COCC(=O)n1nc(-c2ccccc2)nc1NCc1ccc(F)cc1	5%	15	47*	·	?	12%
COc1ccc2[nH]c(=O)c(CN(CCCN(C)C)C(=O)Nc3ccc(F)cc3)cc2c1	-19%	-3	16	54%	13µM*	?
O=C(NCCCN1CCOCC1)c1cc(-c2cccs2)on1	13%	42*	160*	·	39%	5%
COc1ccc([C@@H]2C[C@H](c3ccccc3)Oc3cc(C)cc(C)c32)cc1	·	-3	-5	?	?	·
CCC(C)CCN1C(N(C)C)=NC[C@@H]1CC(C)C (some centres undefined)	·	·	·	?	13µM*	·
CCOC(=O)N/N=C/c1ccc(OC)c(O)c1	·	33*	69*	?	53%	·
Cc1ccccc1Nc1ncnc2[nH]ncc12	11%	·	·	·	·	12%
CCOCCCNC(=O)C(NC(=O)Cc1cccs1)c1ccc(Cl)cc1 (centres undefined)	·	-3	-9	?	4%	0%[46.1 µM]
CCc1nc(Nc2ccccc2)c2oc3ccccc3c2n1	-1%	17	4	0%	-15%	-21%
CCc1nc(SCC(=O)Nc2cc(C)on2)n[nH]1	0%	4	14	?	17%	3%
O=C(Nc1ccc(-c2cn3c(n2)SCC3)cc1)c1ccc2ccccc2n1	?	50*	48*	?	3%	?
CCOC(=O)N/N=C1\CC(C)CC(C)(C)C1 (centres undefined)	1%	11	25	2%	-3%	8%
SMILES	Lassa entry inh	CHX counter	Shiga toxin inh	Pf growth 96h	Pf growth 48h	Marburg entry inh
Cc1cccc(NC(=O)CSc2nnc(NC(=O)CN3CCCCC3)s2)c1	-4%	1	13	-9%	10%	1%
Cc1ccc(S(=O)(=O)n2nc(OC(=O)c3c(-c4ccccc4Cl)noc3C)cc2N)cc1	-8%	-4	-2	2.1µM*	11%	0%
CC(C)(C)C(=O)Nc1ccc(/C=C/C(=O)c2ccco2)cc1	?	25*	·	?	-1%	?
OC(COCc1ccccc1)COCc1ccccc1	-20%	·	·	·	·	?
COc1ccc(C(NC(C)=O)c2c(O)ccc3ccccc23)cc1OC (centres undefined)	9%	10	8	-96%	-1%	?
Cc1ccc(CNC(=O)C23CN(Cc4ccccc4)CC2C(c2ccc([N+](=O)[O-])cc2)=NO3)cc1 (centres undefined)	·	3	16	?	12µM*	0%
Cc1noc(C)c1C(=O)OCC(=O)/C=C1/N(C)c2ccccc2C1(C)C	18%[46.1 µM]	·	·	·	·	-1%[46.1 µM]
OCC[C@H]1C[C@H](O)[C@@H](O)[C@@]2(Cc3ccccc3CO2)O1	·	·	·	?	9%	·
CCc1ccc2oc(-c3cc(NC(=O)C(C)C)cc(C)c3O)nc2c1	-5%[46.1 µM]	·	·	·	·	?
CSc1ccc(/C=N/Nc2ccc(Cl)c(C(=O)O)c2)cc1	?	52*	189*	i	i	?
CSc1ccc(/C=N/NC(=O)c2cc(O)cc(O)c2)cc1	?	22*	41*	55%	98%	?
COc1cc2oc3cc(C)oc(=O)c3c2cc1OC	·	5	26	-26%	?	·
O=C(c1c(F)cccc1F)N1CCN(c2ccccc2F)CC1	2%	10	-13	-7%	6%	?
CCO[C@@H]1OC(C(=O)N2CCN(Cc3ccc4c(c3)OCO4)CC2)=C[C@H](c2ccc(Br)cc2)[C@H]1CCCO	·	-2	-13	4.1µM*	1.3µM*	·
Brc1ccc(N/N=C(/N=Nc2nn[nH]n2)c2ccccc2)cc1	·	19*	53	1.9µM*	3.3µM*	·
Cc1csc2nc(O)c(C(=O)NCCC3=CCCCC3)c(=O)n12	15%	·	·	?	10µM*	2%
CC(=O)Nc1cc(-c2nc3cc(Cl)ccc3o2)ccc1C	22%[46.1 µM]	·	·	·	·	-10%[46.1 µM]
COC(=O)c1ccc(NC(=O)Cn2nnc3ccccc32)cc1	2%	38*	67*	5.2µM*	96%	?
O=C(COc1ncnc2cc(Cl)ccc12)c1ccc2c(c1)OCCO2	4%	29*	74*	133%	159%	10%
O=C(CN1C(=O)C2(OCCCO2)c2ccccc21)NCc1ccccc1	-6%	1	-10	71%	-3%	-3%
Cc1cc(N2CCC(C(=O)N3CCN(c4cccc(C)c4C)CC3)CC2)n2ncnc2n1	-16%	-2	-22	·	2.3µM*	?
O=C(Cn1cc[n+](CC(=O)c2ccc(Cl)cc2Cl)c1)c1ccc(Cl)cc1Cl	·	-2	-4	?	?	·
O=C(Nc1cc(SCC(O)CO)cc([N+](=O)[O-])c1)c1ccc(-n2cnnn2)cc1 (centres undefined)	-8%	-1	18	22%	-9%	2%[46.1 µM]
O=C(CSc1nc2ccc(Cl)cc2[nH]1)NCCc1ccc(Cl)cc1	-2%	37*	-13	10%	-2%	-19%
NC(=O)CSc1nc2cc3c(cc2c(=O)n1CCCCCC(=O)NCc1ccc2c(c1)OCO2)OCO3	-1%[46.1 µM]	·	·	·	·	·
COc1cc(Cl)ccc1OCc1cc(C(=O)NC2CCc3ccccc32)no1 (centres undefined)	-13%	3	14	27%	-3%	-3%
